In PubChem BioAssay one finds composite z-score, composite Z-score and z-score data, which are given here for five molecules.

Activity calls are given as the source filed them.

In one assay the target is Albumin (Bos taurus) (UniProt P02769). Description: bovine serum albumin binders on microarray, profiling panel, artefact control for SMM control protein annotation, biochemical, small-molecule microarray, Alexa647 label, 635/667 nm fluorescence (AID 1118).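 Also: score merges 667 nm emission intensity and signal-to-noise per printed compound spot.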 The note with it: BSA-A647 binding, fluorescence 635 nm, higher = more signal.
Sequence of Albumin (Bos taurus) (P02769 whole entry, looked up): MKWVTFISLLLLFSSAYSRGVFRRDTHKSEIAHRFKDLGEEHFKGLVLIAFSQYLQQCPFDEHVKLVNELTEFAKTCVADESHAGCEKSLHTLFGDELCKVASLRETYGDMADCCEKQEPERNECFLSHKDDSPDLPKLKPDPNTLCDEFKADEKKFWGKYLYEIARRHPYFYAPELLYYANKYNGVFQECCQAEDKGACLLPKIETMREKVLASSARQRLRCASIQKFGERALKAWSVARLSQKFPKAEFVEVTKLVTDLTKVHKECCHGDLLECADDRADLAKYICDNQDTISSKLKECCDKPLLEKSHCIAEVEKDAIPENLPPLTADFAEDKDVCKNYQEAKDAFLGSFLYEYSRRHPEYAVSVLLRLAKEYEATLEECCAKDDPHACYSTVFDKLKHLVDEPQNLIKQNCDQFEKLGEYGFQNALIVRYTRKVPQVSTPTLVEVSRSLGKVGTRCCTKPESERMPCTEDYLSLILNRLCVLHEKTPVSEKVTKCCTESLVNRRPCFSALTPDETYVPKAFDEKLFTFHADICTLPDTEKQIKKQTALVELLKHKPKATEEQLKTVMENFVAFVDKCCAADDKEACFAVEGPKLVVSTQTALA
A short description of assay [1]: small-molecule microarray binders of probe aXIP, primary screen, biochemical, NeuroSMM set, 635/667 nm fluorescence (AID 1119).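 Also: probe is the protein aXip251-270 applied at 1 µg/mL to compound-printed slides; binding of probe to printed compounds measured as 667 nm fluorescence plus signal to noise.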 As to conditions: higher = more signal, called active from +8 up or from −8 down.
A short description of assay [2]: small-molecule binders of probe aNOTCH3, primary screen, biochemical, small-molecule microarray, 635/667 nm fluorescence (AID 1120).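 Also: probe is a biotin-tagged antibody raised against NOTCH3 rather than NOTCH3 protein; score merges spot fluorescence near 667 nm with spot signal to noise.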 As to conditions: higher = more signal.
Assay [3] in a line: small-molecule binders of probe aNOTCH2, primary screen, biochemical, small-molecule microarray, 635/667 nm fluorescence (AID 1121).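 Also: score merges feature fluorescence read at 667 nm with its signal to noise.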 The note with it: higher = more signal.
Assay [4] deals with Carbonic anhydrase 2 (Homo sapiens) (UniProt P00918). Description: CAII small-molecule binders, profiling panel, biochemical, small-molecule microarray, Alexa647-labelled CAII (AID 1122). The note with it: CAII-A647 binding fluorescence, higher = more signal.
A short description of assay [5]: COS7 lysate on small-molecule microarray, probe aHis, 635 nm (AID 1123).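 Also: z-score combines 667nm fluorescence intensity with signal-to-noise per printed compound spot.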 The note with it: COS7 cell lysate, fluorescence, higher = more signal.
Assay [6] can be described thus: compound binding in COS7 lysate, probe aLAP1, primary screen, cell lysate, small-molecule microarray (AID 1124).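 Also: lysate comes from COS7 cells expressing LAP1 and is applied at 0.3 µg/mL; score merges spot fluorescence near 667 nm with signal-to-noise over triplicate slides.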 The note with it: probe aLAP1, fluorescence, higher = more signal.
The test system of the next assay is Sam68 (KHDRBS1). Description: Sam68 small-molecule binders, primary screen, biochemical, small-molecule microarray, 635 nm fluorescence (AID 1125).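 Also: score merges 667 nm channel intensity with signal to noise over triplicate slides.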 The note with it: small-molecule microarray binding, higher = more signal.
The test system of assay [7] is Chordin-like protein 2 (CHRDL2). Description: CHRDL2 small-molecule binders, primary screen, biochemical, small-molecule microarray, 635 nm fluorescence (AID 1126).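 Also: printed compound slides probed with Chrdl2 protein at 4 µg/mL for 1 h at 4 C; score merges 667 nm emission intensity with signal to noise over three replicate slides.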 The note with it: small-molecule microarray binding, fluorescence 635 nm; higher = more signal.
For assay [8], the target named is Concanavalin-A (Canavalia ensiformis) (UniProt P02866). Description: ConA small-molecule binders, primary screen, artefact control for SMM control protein annotation, biochemical, small-molecule microarray, Alexa647 label, 635 nm (AID 1127).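 Also: z combines 667 nm emission intensity with signal-to-noise across three replicate slides.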 The note with it: ConA-A647 binding fluorescence, higher = more signal.
Sequence of Concanavalin-A (Canavalia ensiformis) (P02866 whole entry, looked up): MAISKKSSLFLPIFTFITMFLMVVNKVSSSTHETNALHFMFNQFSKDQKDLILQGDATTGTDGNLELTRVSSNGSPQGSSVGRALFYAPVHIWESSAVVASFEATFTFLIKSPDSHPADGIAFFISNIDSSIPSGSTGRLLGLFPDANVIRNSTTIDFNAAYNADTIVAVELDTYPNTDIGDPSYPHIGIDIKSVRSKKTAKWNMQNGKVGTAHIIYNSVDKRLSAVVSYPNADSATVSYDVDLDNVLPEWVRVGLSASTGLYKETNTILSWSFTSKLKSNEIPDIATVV
Assay [9] in a line: anti-His antibody binders, primary screen, artefact control for SMM control protein annotation, biochemical, small-molecule microarray, 635 nm fluorescence (AID 1128).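 Also: score merges feature fluorescence with signal-to-noise for each printed compound spot.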 The note with it: anti-His Alexa647 antibody binding, higher = more signal.
For assay [10], the system named is Human papillomavirus type 1a E7 protein (residues 1-88). Description: HPV1a E7 small-molecule binders, primary screen, biochemical, small-molecule microarray, residues 1-88, 635 nm (AID 1129). The note with it: small-molecule microarray binding, fluorescence 635 nm; higher = more signal.
Assay [11] has as its target Focal adhesion kinase 1 (Homo sapiens) (UniProt Q05397). Description: small-molecule microarray binders of FAK, primary screen, biochemical, 635/667 nm fluorescence, BSA, DTT (AID 1130).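 Also: composite of spot emission at 667 nm and signal to noise over triplicate slides.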 As to conditions: PTK2 binding, 635 nm fluorescence, higher = more signal.
Assay [12] has as its system Fibrinogen (Alexa647-labelled). Description: fibrinogen binders on compound microarrays, profiling panel, artefact control for SMM control-protein annotation, biochemical, small-molecule microarray, 635/667 nm fluorescence (AID 1131).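 Also: z-score merges 667 nm fluorescence with per-spot signal-to-noise over triplicate slides.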 The note with it: fibrinogen-A647 binding fluorescence, higher = more signal.
For assay [13], the target named is Follistatin (Homo sapiens) (UniProt P19883). Description: follistatin binders on small-molecule microarrays, primary screen, biochemical, small-molecule microarray, 635/667 nm fluorescence (AID 1132). The note with it: FST binding, 635 nm fluorescence, higher = more signal.
Sequence of Follistatin (Homo sapiens) (P19883 whole entry, looked up): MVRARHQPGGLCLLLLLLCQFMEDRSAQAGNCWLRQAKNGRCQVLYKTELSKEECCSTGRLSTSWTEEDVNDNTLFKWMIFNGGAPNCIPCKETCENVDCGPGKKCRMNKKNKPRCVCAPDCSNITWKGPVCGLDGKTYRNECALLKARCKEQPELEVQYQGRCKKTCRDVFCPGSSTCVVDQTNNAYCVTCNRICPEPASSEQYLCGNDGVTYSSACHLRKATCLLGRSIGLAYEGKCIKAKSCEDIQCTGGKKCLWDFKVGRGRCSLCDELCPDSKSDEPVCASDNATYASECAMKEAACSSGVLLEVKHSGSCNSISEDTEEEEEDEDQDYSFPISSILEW
Assay [14] has as its target Fibroblast growth factor 2 (Homo sapiens) (UniProt P09038). Description: FGF2 binders on small-molecule microarrays, primary screen, biochemical, small-molecule microarray, 635/667 nm fluorescence (AID 1133). As to conditions: small-molecule microarray binding, FGF2, fluorescence 635/667; higher = more signal.
A short description of assay [15]: mitochondrial membrane potential change in A549 cells, profiling panel, cell-based, JC-1 fluorescence, basal, 24 h, 100 nL (AID 1138).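 Also: A549 lung adenocarcinoma cells under basal conditions with no added stimulus; test concentration not given here.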 The note with it: higher = more signal.
Another assay has as its system Lefty1. Description: Lefty1 binders on small-molecule microarrays, primary screen, biochemical, small-molecule microarray, 635/667 nm fluorescence (AID 1139). The note with it: small-molecule microarray binding, fluorescence 635/667; higher = more signal.
Assay [16] concerns wheat germ agglutinin (Triticum aestivum), Alexa647-labelled. Description: wheat germ agglutinin binders on compound microarrays, profiling panel, artefact control for SMM control-protein annotation, biochemical, small-molecule microarray, 635/667 nm fluorescence (AID 1140).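 Also: score merges 667 nm feature emission with signal to noise over triplicate slides.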 The note with it: WGA-A647 binding, 635 nm fluorescence, higher = more signal.
Assay [17] addresses Luciferin 4-monooxygenase (Photinus pyralis) (UniProt P08659). Description: firefly luciferase enzyme inhibitors, primary screen, biochemical, luminescence, purified enzyme, 2006 set (AID 1141).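 Also: cell-free assay with purified firefly luciferase at 100 ng per well in PBS; test concentration not given here.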 The note with it: SteadyGlo luminescence, 30 min, higher = more signal, called active from +8 up or from −8 down.

Sequence of Luciferin 4-monooxygenase (Photinus pyralis) (P08659 whole entry, looked up): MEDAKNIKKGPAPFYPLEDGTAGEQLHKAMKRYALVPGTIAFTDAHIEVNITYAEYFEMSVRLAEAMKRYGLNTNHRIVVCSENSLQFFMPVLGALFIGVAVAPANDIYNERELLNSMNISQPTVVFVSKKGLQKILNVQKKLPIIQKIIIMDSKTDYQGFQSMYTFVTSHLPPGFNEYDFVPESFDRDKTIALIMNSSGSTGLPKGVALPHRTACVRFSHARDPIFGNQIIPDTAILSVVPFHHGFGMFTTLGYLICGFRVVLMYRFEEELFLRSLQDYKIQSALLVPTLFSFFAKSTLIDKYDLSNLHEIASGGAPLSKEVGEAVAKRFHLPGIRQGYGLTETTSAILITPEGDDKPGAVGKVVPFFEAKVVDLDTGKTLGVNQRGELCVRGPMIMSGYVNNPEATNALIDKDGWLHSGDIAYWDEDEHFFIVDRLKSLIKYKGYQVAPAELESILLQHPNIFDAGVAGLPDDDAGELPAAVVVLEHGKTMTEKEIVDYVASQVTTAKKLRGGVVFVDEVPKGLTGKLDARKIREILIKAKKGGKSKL
Sequence of Fibroblast growth factor 2 (Homo sapiens) (P09038 whole entry, looked up): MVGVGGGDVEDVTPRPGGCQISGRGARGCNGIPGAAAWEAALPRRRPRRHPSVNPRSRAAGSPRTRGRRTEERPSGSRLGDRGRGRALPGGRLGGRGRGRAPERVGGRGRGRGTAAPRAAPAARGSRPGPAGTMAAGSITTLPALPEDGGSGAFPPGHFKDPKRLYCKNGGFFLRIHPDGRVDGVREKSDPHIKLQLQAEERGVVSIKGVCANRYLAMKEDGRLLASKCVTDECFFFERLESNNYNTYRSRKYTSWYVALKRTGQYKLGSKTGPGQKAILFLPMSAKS
Sequence of Focal adhesion kinase 1 (Homo sapiens) (Q05397 whole entry, looked up): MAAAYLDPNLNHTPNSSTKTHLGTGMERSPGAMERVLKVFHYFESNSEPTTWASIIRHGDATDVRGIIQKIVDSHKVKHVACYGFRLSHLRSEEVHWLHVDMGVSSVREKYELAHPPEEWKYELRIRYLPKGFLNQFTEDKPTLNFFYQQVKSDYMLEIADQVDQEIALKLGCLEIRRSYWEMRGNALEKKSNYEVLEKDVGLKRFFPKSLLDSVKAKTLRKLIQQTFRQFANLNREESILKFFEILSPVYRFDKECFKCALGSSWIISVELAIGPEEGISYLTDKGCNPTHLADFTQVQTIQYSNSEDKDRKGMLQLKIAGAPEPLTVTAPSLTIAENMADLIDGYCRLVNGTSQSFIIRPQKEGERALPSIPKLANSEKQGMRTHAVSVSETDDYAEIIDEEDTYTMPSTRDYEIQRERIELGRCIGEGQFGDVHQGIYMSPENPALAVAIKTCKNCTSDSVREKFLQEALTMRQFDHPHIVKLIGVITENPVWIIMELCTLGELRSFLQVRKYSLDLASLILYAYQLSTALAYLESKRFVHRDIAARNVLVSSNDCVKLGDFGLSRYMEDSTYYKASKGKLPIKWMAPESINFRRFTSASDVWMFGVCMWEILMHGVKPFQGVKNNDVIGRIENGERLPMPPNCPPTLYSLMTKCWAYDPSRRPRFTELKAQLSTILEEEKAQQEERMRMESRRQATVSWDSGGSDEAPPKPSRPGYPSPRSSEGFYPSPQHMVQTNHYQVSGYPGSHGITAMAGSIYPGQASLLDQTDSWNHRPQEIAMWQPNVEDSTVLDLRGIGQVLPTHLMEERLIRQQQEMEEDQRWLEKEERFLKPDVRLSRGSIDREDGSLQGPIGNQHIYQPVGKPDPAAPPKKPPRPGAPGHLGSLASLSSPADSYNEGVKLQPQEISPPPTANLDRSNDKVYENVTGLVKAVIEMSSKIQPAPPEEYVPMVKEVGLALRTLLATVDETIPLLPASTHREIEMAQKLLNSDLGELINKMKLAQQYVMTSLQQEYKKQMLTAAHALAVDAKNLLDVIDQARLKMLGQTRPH

As for `CCOC(=O)C[C@H]1[C@H](OC(=O)c2ccccc2-c2ccccc2)[C@@H](NC(=O)Cc2ccc(OC)cc2)c2cc(OCCCO)ccc2N1C(=O)c1ccccc1`, the composite z-score in the assay with Albumin (Bos taurus) is 0.176; in [2], -0.113; in [3], -0.155; in [4], -0.0951; in assay [5], 0.157; in assay [6], -0.0152. Further, the composite z-score with Sam68 (KHDRBS1) was -0.0445; in [7] it was 0.0492; in [8] it was -0.393; in [9], -0.269; in assay [10] it was -0.371; in assay [11], 0.145. The composite z-score is -0.449 in [12]; 0.23 in assay [13]; -0.443 in [14]; 0.189 in the assay with Lefty1; -0.0397 in assay [16]. Moreover, the composite Z-score in [1] is 0.0843 (inactive). In addition, the z-score in assay [15] was 0.362; in assay [17] it was 0.474 (inactive).

Turning to `C=C(C(=O)CC[C@H](OC(C)=O)c1ccc(OCCO)cc1)C(C)C`, the composite z-score with Albumin (Bos taurus) was 0.531; in assay [2], 0.0569; in assay [3], -0.132; in assay [4], 0.708; in assay [5] it was 0.354; in [6] it was 1.15. For the same molecule, the composite z-score in the assay on Sam68 (KHDRBS1) is 0.564; in assay [7], 0.615; in assay [8] it was 0.846; in assay [9], 0.772; in [10] it was -0.02; in [11], -0.381. For the same molecule, the composite z-score amounted to 0.711 in assay [12]; 1.4 in assay [13]; 0.911 in assay [14]; 1.45 with Lefty1; 0.0674 in assay [16]. In addition, the composite Z-score in [1] was 0.277 (inactive). In addition, the results for the z-score in [15] and in assay [17] were -0.217 and -0.503 (inactive), respectively.

Turning to `CO[C@H]1O[C@H](CO)[C@@H](OC(=O)Nc2ccc(Oc3ccccc3)cc2)[C@H](OC(=O)Nc2ccccc2)[C@H]1OC(=O)Nc1ccccc1`, the composite z-score in the assay with Albumin (Bos taurus) was 0.832; in [2] it was 0.295; in assay [3] it was -0.0064; in assay [4], 0.467; in assay [5], 2.09; in assay [6], -0.0652. The composite z-score is 1.3 in the assay with Sam68 (KHDRBS1); -0.0078 in [7]; 1.16 in [8]; 1.88 in [9]; 1.27 in assay [10]; 1.12 in assay [11]. The composite z-score in assay [12] stood at 0.985; in assay [13] it was 1.07; in assay [14], 1.61; in the assay with Lefty1, 0.444; in assay [16], 1.08. Further, the composite Z-score in [1] is 0.914 (inactive). For the same molecule, the results for the z-score in assay [15] and in assay [17] were -1.69 and -0.923 (inactive), respectively.

Consider `Cc1ccc(S[C@]2(C(=O)NCC(C)C)CC(=O)N(Cc3ccccc3Cl)[C@@H]2c2ccc(CO)cc2)cc1`, for which the composite z-score was -0.968 with Albumin (Bos taurus); -0.312 in assay [2]; -0.162 in [3]; 0.738 in assay [4]; 0.678 in assay [5]; -0.0092 in assay [6]. For the same molecule, the composite z-score in the assay on Sam68 (KHDRBS1) is -0.897; in [7] it was -0.796; in assay [8] it was -1.88; in [9], 1.8; in [10], -1.41; in assay [11], -1.09. For the same molecule, the composite z-score in [12] is -0.804; in assay [13] it was -1.5; in [14], -1.21; in the assay with Lefty1, -2.17; in assay [16] it was 0.208. The composite Z-score in assay [1] is -0.12 (inactive). Besides, the results for the z-score in [15] and in [17] were 1.37 and -0.79 (inactive), respectively.

For `O=C(NCc1ccccc1)[C@]1(CCS(=O)(=O)c2ccccc2)N=C(c2ccc(OCCCO)cc2)O[C@@H]1c1ccccc1`, the composite z-score with Albumin (Bos taurus) is 0.714; in assay [2], 0.296; in [3], -0.048; in [4], 0.555; in assay [5] it was 0.751; in assay [6] it was 0.379. The composite z-score with Sam68 (KHDRBS1) was 1.31; in assay [7], 0.205; in assay [8], 1.08; in assay [9], 1; in assay [10], 1.18; in assay [11], 0.471. The composite z-score in assay [12] is 0.939; in assay [13], 0.919; in assay [14], -0.0072; with Lefty1, 0.469; in assay [16] it was 0.785. For the same molecule, the composite Z-score in assay [1] was 0.235 (inactive). In addition, the z-score in assay [15] was -0.864; in assay [17], 0.781 (inactive).
